SW480 rerep: A quantitative high throughput screen for small molecules that induce DNA re-replication in SW480 colon adenocarcinoma cells. 340,000 compounds, 1.8% hits. Potency, µM (doses to about 46.1 µM), inactives show at the top dose re-replication activation, hits mostly activators. SW480 DNA re-replication, Hoechst DNA content imaging, 48 h; further: % of control where 0% means no effect; nearly all actives have a fitted effect of over 55% in size
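SW480 cells exposed to compounds for 48 hr at 37 C, 5% CO2, then Hoechst-stained 40 min. Nuclear DNA content imaged by fluorescence scanning (405 nm excitation, 500-530 nm emission); re-replication scored as increased high-intensity nuclei.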
KB-V1 cytotox: qHTS assay for MDR1-selective chemotherapeutics: Primary screen using the drug-selected MDR subline cells KB-V1; KB-V1 MDR cells viability, CellTiter-Glo, 72 h; Potency, µM (top dose mostly 46.1 µM), usual class: cytotoxic; 400,000 compounds, 3.4% hits; further: on the % scale 0 is the no-effect control and ±100 the full control effect; nearly all actives have a fitted effect of over 60% in size
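Cytotoxicity via CellTiter-Glo luminescence after 72 h compound exposure at 37 degrees C. Cells: drug-selected KB-V1 line, DMEM phenol-red free plus 10% FBS. Compounds tested at multiple concentrations; normalized data fitted to concentration-effect curves.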
KB-3-1 tox: qHTS assay for MDR1-selective chemotherapeutics: Primary screen using the parental adenocarcinoma cell KB-3-1. Potency, µM (series often up to 46.1 µM), usual class: cytotoxic. AID 1347075, 2019. 400,000 compounds, 1.4% hits. KB-3-1 viability, CellTiter-Glo ATP luminescence, 72 h; further: on the % scale 0 is the no-effect control and ±100 the full control effect; nearly all actives have a fitted effect of over 60% in size
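KB-3-1 parental drug-naive adenocarcinoma cells in DMEM/10% FBS, incubated 72 h at 37 C with pin-transferred compounds across a concentration series. Viability by CellTiter-Glo luminescence; concentration-response curves fitted after normalization.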
HT1080-NT tox: qHTS for induction of synthetic lethality in tumor cells producing 2HG: qHTS for the HT-1080-NT fibrosarcoma cell line. HT-1080-NT fibrosarcoma viability, CellTiter-Glo ATP luminescence, 48 h. Potency, µM (top dose mostly 46.1 µM), without a hit: at the highest dose activity, negative = less viability, hits mostly cytotoxic. 360,000 compounds, 1.6% hits. AID 686970, 2013;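 further: NT is the 2HG producing partner of a matched IDH1 knockdown line; 0% = DMSO-treated cells and -100% = media-only wells without cells; nearly all actives have a fitted effect of over 55% in size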
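Fibrosarcoma NT cells, 750 per well in 5% FBS RPMI, were exposed to compound for 48 hours. Viability: CellTiter-Glo luminescence.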
HT1080 IDH1KD tx: qHTS for induction of synthetic lethality in tumor cells producing 2HG: qHTS for the HT-1080-IDH1KD cell line; 360,000 compounds, 2% hits; AID 686971, 2013; HT-1080 IDH1 knockdown viability, ATP luminescence, 48 h; Potency, µM (titrated, usually from 46.1 µM), without a hit: at the top dose activity, negative = toxicity, hits mostly cytotoxic;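 further: 0% = DMSO wells and -100% = cell-free medium wells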
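In this qHTS, HT-1080 cells depleted of IDH1 are exposed for 48 h at 37 °C to compound titrations. Toxicity is scored from CellTiter-Glo luminescence, with DMSO as full viability and medium alone as none.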
MCF10A rereplic: A quantitative high throughput screen for small molecules that induce DNA re-replication in MCF 10a normal breast cells | Potency, µM (doses to about 46.1 µM), inactives show at the highest dose activity, positive = re-replication, actives largely listed as activators | 350,000 compounds, 2.9% hits | AID 624296, 2012 | MCF 10A DNA re-replication, Hoechst nuclear intensity, 48 h; further: % of control where 0% means no effect; nearly all actives have a fitted effect of over 50% in size
An asterisk follows results filed as active; i = inactive; ? = inconclusive; nt = not tested or not shown; [ ] = dose if it differs, or a comment. Most compounds without a hit are left out; they make up all but 7.9% or so of the library. The call rests on the fitted dose curve; in most records, active means well fitted curve in the direction sought with a large enough effect; inconclusive means small, poorly fitted or top-dose-only effect, or another doubt; inactive means no such curve, though single readings can be large; an effect the other way counts as inactive or inconclusive. Potency means the concentration at half of the fitted maximal effect.

SMILES	SW480 rerep	KB-V1 cytotox	KB-3-1 tox	HT1080-NT tox	HT1080 IDH1KD tx	MCF10A rereplic
Cc1cc(C2CCCCC2)n(O)c(=O)c1	?	?	i	8.2µM*	18µM*	?
CCCCN(C)CC(O)Cn1cc(/C=C/C(=O)c2cccs2)c2ccccc21 (configuration not stated)	23µM*	?	?	0%	4%	16µM*
CCOC(=O)c1cc2c(=O)n3cccc(C)c3nc2n(CCCOC)c1=NC(=O)c1cccnc1	16%	12µM*	i	9%	12%	22%
O=C1CCC(C(=O)N2CCSCC2)CN1Cc1ccc(Cl)cc1 (configuration not stated)	-4%	i	i	0%	1%	-4%
C=CCN1CC(c2nc3ccccc3n2CCOc2ccccc2)CC1=O (configuration not stated)	-6%	15µM*	i	0%	3%	-6%
COc1ccccc1NS(=O)(=O)c1ccc(-c2cc(C)no2)s1	-6%	?	7.3µM*	?	?	17%
CCOC(=O)C1C(=O)C=C(/C=C/c2ccccc2)CC1c1ccc(Cl)cc1 (configuration not stated)	?	16µM*	i	-4%	-7%	3%
COc1ccc(-c2nnn(CC#N)n2)cc1OC	-8%	i	i	4%	2%	-3%
Cc1cccc(NC(=O)CN2CCN(CC(=O)NCc3ccc(Cl)cc3Cl)CC2)c1C	-4%	3.7µM*	i	-3%	11%	-6%
O=C(O)c1cc(S(=O)(=O)O)cc(Nc2c3ccccc3nc3ccccc23)c1O	5.2µM*	i	i	13%	0%	-15%
C(=N\Nc1nc2ccccc2[nH]1)/c1c[nH]c2ccccc12	3%	i	i	16µM*	?	?
O=C(Nc1ccc(Cl)cn1)c1ccccc1F	12µM*	?	23µM*	?	-27%	13µM*
CCN(CCNC(=O)c1ccc(CSc2nc3ccncc3[nH]2)cc1)c1ccccc1	-7%	i	i	0%	5%	?
Cc1ccc(-c2c[n+](Cc3ccc(Cl)cc3)c3n2CCC3)cc1	5%	i	?	?	?	2%
O=C(N[C@@H](Cc1ccccc1)C(=O)NC1CCCCCC1)c1ccco1	1%	5.2µM*	?	-20%	-21%	-4%
O=S(=O)(Nc1cccc2[nH]ncc12)c1cccs1	-12%	i	i	0%	0%	-6%
O=C(/C=C/c1ccccc1)CC(O)(c1ccccc1)C(F)(F)F (configuration not stated)	?	23µM*	i	13µM*	10µM*	0%
CCCCc1ccc(NC(=O)CSC2=C(C#N)C(c3ccco3)C3=C(CCCC3=O)N2)cc1 (configuration not stated)	21µM*	i	?	?	?	4µM*
Cc1cccc(NC(=S)N/N=C2/CCCCc3ccccc32)c1	5%	16µM*	?	-21%	-27%	?
O=C1NN(c2ccc(F)c(Cl)c2)C(=O)/C1=C\c1cccc(OC(=O)c2cccs2)c1	0%	i	i	?	?	15µM*
CCOc1ccc2[nH]c(C(=O)N/N=C/c3ccccc3OC)cc2c1	15µM*	?	?	?	?	5.2µM*
Cn1c(=O)[nH]c(=O)c2c1nc(CN1CCN(c3ccccc3F)CC1)n2CCCc1ccccc1	15%	?	i	3%	3%	-2%
O=C(/C=C/c1ccccc1)CC(O)(c1ccccc1)C(F)(F)C(F)F (configuration not stated)	1%	?	i	16µM*	13µM*	-5%
CCN(CC)C1CC(=O)N(c2ccc(Br)cc2)C1=O (configuration not stated)	-11%[9.22 µM]	i	i	-5%	18%	?
Fc1ccc(/C=N/n2c(C3CCCCC3)n[nH]c2=S)cc1	-8%	i	i	11%	10%	?
SMILES	SW480 rerep	KB-V1 cytotox	KB-3-1 tox	HT1080-NT tox	HT1080 IDH1KD tx	MCF10A rereplic
Cc1cc(C)cc(OCC(=O)NCC(c2ccc(Cl)cc2)N2CCCCC2)c1 (configuration not stated)	nt	i	i	nt	nt	nt
CO/N=C\CC(=O)Nc1ccc(Oc2ccccc2)cc1	5.2µM*	?	8.2µM*	?	?	?
N#C/C(=C(/O)COc1ccccc1)c1nc2ccccc2s1	?	i	?	0%	7%	?
COc1cccc(N2CCN(C(=O)CC(NC(=O)c3ccccc3)c3ccccc3)CC2)c1 (configuration not stated)	2%	i	i	5%	-2%	13%
CCCCn1c(N)c(N(CCOC)C(=O)c2ccc(-c3ccc(Cl)cc3)o2)c(=O)[nH]c1=O	3%	i	i	-6%	-6%	28%
Cc1ccc2cc(CN(CCN3CCCC3)C(=O)Nc3ccc(F)cc3)c(=O)[nH]c2c1C	0%	i	i	23µM*	?	24%
CN(C(=O)Nc1ccc(Cl)c(Cl)c1)c1ccccc1C(=O)O	-7%	i	i	2%	8%	-12%
Cn1cc(C(=O)c2ccc(Cl)cc2Cl)cc1C(=O)N/N=C(\N)COc1ccccc1	?	?	i	-19%	-28%	?
CCC(=O)N1CCc2cc(S(=O)(=O)CCC(=O)N3CCc4ccccc4C3)ccc21	1%[9.22 µM]	i	i	4%	4%	19%
CCOC(=O)c1c(S(=O)(=O)NCC(=O)Nc2cc(C)ccc2C)c(C)n(C)c1C	9%	i	i	17%	6%	-1%
CC(C)[C@H](NC(=O)c1ccccc1F)C(=O)NC1CCCCCCC1	-3%	nt	nt	0%	2%	18µM*
CCOc1ccc(N(CC(=O)Nc2ccccc2C(=O)N2CCOCC2)S(=O)(=O)c2ccc(F)cc2)cc1	0%	4.6µM*	i	0%	9%	0%
O=C(Nc1cccc(S(=O)(=O)NCc2ccco2)c1)c1ccc(Cl)cc1	-16%	i	i	-4%	-5%	-1%
CN(CC(=O)Nc1cccc(F)c1)C(=O)c1cn(-c2ccccc2)nc1-c1ccc(Cl)cc1	21%	i	i	21µM*	?	?
COc1cccc(CNC(=O)C(Cc2ccccc2)n2cccc2)c1 (configuration not stated)	-2%	i	i	18%	11%	-2%

Screens: PubChem BioAssay, National Center for Advancing Translational Sciences (NCATS)
